Assay [1] in a line: CEETOX_H295R_CORTISOL_noMTC: CeeTox H295R High-throughput Steroidogenesis Assay for Cortisol, maximum tolerated concentration (MTC) filtered results only (AID 2283916). To be noted: actives raise or lower the signal. Put shortly:
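H295R human adrenal cells prestimulated 48 h with 10 uM forskolin, then exposed 48 h to chemical in 0.1% DMSO; cortisol in medium quantified by HPLC-MS/MS; bidirectional fit vs DMSO baseline, concentrations not MTT-filtered for MTC.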

Assay [2] can be described thus: CEETOX_H295R_CORTIC_noMTC: CeeTox H295R High-throughput Steroidogenesis Assay for Corticosterone (CORTIC), maximum tolerated concentration (MTC) filtered results only (AID 2283917). The settings on record: actives raise or lower the signal. The method in brief: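 H295R adrenal cells pre-stimulated 48 h with 10 uM forskolin, then exposed 48 h to chemical in 0.1% DMSO; corticosterone in medium quantified by HPLC-MS/MS, fitted bidirectionally versus DMSO without MTT-based concentration filtering.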

Assay [3] in a line: CEETOX_H295R_DOC_noMTC: CeeTox H295R High-throughput Steroidogenesis Assay for DOC, maximum tolerated concentration (MTC) filtered results only (AID 2283918). To be noted: actives raise or lower the signal. The method in brief: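 H295R cells prestimulated 48 h with 10 uM forskolin, then exposed 48 h to chemical in 0.1% DMSO. 11-Deoxycorticosterone in medium measured by MTBE extraction and HPLC-MS/MS; bidirectional fit vs DMSO, no MTC filter.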

Assay [4] in a line: CEETOX_H295R_ESTRADIOL_noMTC: CeeTox H295R High-throughput Steroidogenesis Assay for Estradiol, maximum tolerated concentration (MTC) filtered results only (AID 2283919). The settings on record: actives raise or lower the signal. Put shortly: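 H295R human adrenal cells pre-stimulated 48 h with 10 uM forskolin, then exposed 48 h to chemical (0.1% DMSO final). Estradiol in medium measured by HPLC-MS/MS after MTBE extraction and dansyl derivatization; bidirectional fit versus DMSO, concentrations not MTT-filtered.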

Assay [5] in a line: CEETOX_H295R_PROG_noMTC: CeeTox H295R High-throughput Steroidogenesis Assay for Progesterone (PROG), maximum tolerated concentration (MTC) filtered results only (AID 2283920). The settings on record: actives raise or lower the signal. The method in brief:
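H295R cells, prestimulated 48 h with 10 uM forskolin, exposed 48 h to chemical in 0.1% DMSO. Medium progesterone quantified by MTBE extraction and HPLC-MS/MS; bidirectional fit versus DMSO, concentrations not MTT-filtered.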

The nature of assay [6]: CEETOX_H295R_ESTRONE_noMTC: CeeTox H295R High-throughput Steroidogenesis Assay for Estrone, maximum tolerated concentration (MTC) filtered results only (AID 2283921). To be noted: actives raise or lower the signal. As to the method: CEETOX_H295R is a cell-based, multiplexed-readout assay that uses H295R, a human adrenal gland cell line, with measurements taken at 48 hours after chemical dosing in a 96-well plate.CEETOX_H295R_ESTRONE_noMTC is one of 12 assay component(s) measured or calculated from the CEETOX_H295R assay (11 hormones and 1 viability assay). It is designed to make measurements of hormone induction, a form of inducible reporter, as detected with absorbance signals by HPLC-MS-MS technology. The concentrations for these components have not been pre-filtered for the maximum tolerated concentration (MTC) based on the MTT assay (_noMTC).Data from the assay component CEETOX_H295R_ESTRONE_noMTC was analyzed into 1 assay endpoint. This assay endpoint, CEETOX_H295R_ESTRONE_noMTC, was analyzed with bidirectional fitting relative to DMSO as the negative control and baseline of activity. […]
Cell culture and media preparation procedures were conducted in accordance with OECD Test No. 456 guidelines, with minor modifications. […] For steroid quantification, media samples were shipped to OpAns, LLC (Durham, NC) on dry ice, and samples were thawed to room temperature prior to liquid-liquid extraction. […] Steroid hormones were separated by HPLC, eluted using a reverse phase C18 gradient with electrospray positive ionization, followed by quantification by tandem mass spectrometry (MS/MS). […]

Assay [7] in a line: CEETOX_H295R_TESTO_noMTC: CeeTox H295R High-throughput Steroidogenesis Assay for Testosterone (TESTO), maximum tolerated concentration (MTC) filtered results only (AID 2283924). To be noted: actives raise or lower the signal. The method in brief:
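H295R cells prestimulated 48 h with 10 uM forskolin, then exposed 48 h to chemicals in 0.1% DMSO final. Testosterone in medium quantified by MTBE extraction and HPLC-MS/MS; bidirectional fit versus DMSO, concentrations […] filtered by MTT-based maximum tolerated concentration.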

The target of the next assay is PGR (gene 5241) (UniProt P06401). The assay can be described thus: TOX21_PR_BLA_Followup_Antagonist_ratio: Tox21 HEK293 Progesterone Receptor (PR) Antagonism Beta-lactamase Follow-Up Assay, Ratio (AID 2283934; active means hit-call score of the fitted dose curve at least 0.9, where 1 is the maximum). Put shortly: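 PR-UAS-bla HEK293T cells, 3,000/well in 2% charcoal-stripped FBS, given compound plus 1nM R5020 agonist for 16 hr at 37C. Beta-lactamase FRET substrate 2 hours, ratio cleaved/uncleaved fluorescence; viability by CellTiter-Glo in same wells.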
PGR (gene 5241), sequence (P06401 whole entry, looked up): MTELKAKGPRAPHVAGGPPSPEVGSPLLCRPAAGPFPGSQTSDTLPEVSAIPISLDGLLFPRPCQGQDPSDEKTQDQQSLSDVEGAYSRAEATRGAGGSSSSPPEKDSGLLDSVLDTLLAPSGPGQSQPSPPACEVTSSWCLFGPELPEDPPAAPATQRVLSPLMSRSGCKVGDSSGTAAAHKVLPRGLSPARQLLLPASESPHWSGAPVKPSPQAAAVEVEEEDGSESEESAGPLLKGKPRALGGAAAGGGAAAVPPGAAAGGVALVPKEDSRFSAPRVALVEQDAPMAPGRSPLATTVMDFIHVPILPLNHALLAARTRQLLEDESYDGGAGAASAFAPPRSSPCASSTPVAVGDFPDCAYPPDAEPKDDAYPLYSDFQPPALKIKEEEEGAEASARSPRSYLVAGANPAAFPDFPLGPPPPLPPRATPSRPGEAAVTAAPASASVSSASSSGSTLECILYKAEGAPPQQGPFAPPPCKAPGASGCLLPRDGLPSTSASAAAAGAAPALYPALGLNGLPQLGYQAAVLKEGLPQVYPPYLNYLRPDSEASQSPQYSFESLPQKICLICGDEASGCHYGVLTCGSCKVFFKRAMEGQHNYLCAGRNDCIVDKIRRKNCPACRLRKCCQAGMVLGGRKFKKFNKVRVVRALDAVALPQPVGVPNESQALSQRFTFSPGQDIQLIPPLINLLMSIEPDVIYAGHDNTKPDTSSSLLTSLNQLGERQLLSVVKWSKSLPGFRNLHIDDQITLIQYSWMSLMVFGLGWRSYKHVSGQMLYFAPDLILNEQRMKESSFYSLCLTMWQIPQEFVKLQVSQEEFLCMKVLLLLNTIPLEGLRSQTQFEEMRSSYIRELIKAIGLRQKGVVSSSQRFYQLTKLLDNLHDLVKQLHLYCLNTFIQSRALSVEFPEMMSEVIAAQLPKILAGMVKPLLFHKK

A short description of assay [8]: TOX21_PR_BLA_Followup_Antagonist_viability: Viability Assessment in the Tox21 HEK293 Progesterone Receptor (PR) Antagonism Beta-lactamase Follow-Up Assay (AID 2283936; active means hit-call score of the fitted dose curve at least 0.9, where 1 is the maximum;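 further: hits lower the luminescence signal meaning cytotoxicity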). Put shortly:
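PR-UAS-bla HEK293T cells (3,000/well, 2% charcoal-stripped FBS) given compound plus R5020 agonist, 16 h at 37C. CellTiter-Glo added after bla read, 30 min at room temperature; luminescence loss indicates cytotoxicity.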

A short description of assay [9]: TOX21_PR_BLA_Followup_Agonist_viability: Viability Assessment in the Tox21 HEK293 Progesterone Receptor (PR) Agonism Beta-lactamase Follow-Up Assay (AID 2283935; active means hit-call score of the fitted dose curve at least 0.9, where 1 is the maximum;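 further: signal loss means lower viability so actives are cytotoxic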). The method in brief:
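PR-UAS-bla HEK293T cells in 2% charcoal-stripped FBS medium, plated 6 hr before compound addition, exposed 16 hr at 37C. Viability read by CellTiter-Glo ATP luminescence after 30 min at room temperature, in the same wells as the beta-lactamase readout.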

Molecules are shown by their SMILES. Inconclusive results are not listed. The source made the active and inactive calls. How the source made its calls, unless noted: active means hit-call score of the fitted dose curve at least 0.9, where 1 is the maximum; inactive means score below 0.9.

Five molecules from PubChem BioAssay (EPA / NIEHS) can be followed below.

Turning to `c1ccc2cc3ccccc3cc2c1`, the result in [1], in [2], in assay [3], in assay [4], in [5] and in [6] was inactive.

In the case of `O=S(=O)(O)c1ccc(N=Nc2c(O)ccc3cc(S(=O)(=O)O)ccc23)cc1`, the molecule was called inactive in assay [1], in assay [2], in [3] and in assay [5].

Consider `Cc1nc(-c2ccccn2)ncc1C(=O)Nn1cc(C)c2cc(F)ccc21`, for which the AC50 (in general, the midpoint of the concentration-response curve, whichever way the signal moves) in [1] was 12.7 µM (active); in assay [2], 9.57 µM (active); in assay [3], 5.19 µM (active); in assay [5], 3.34 µM (active); in assay [7] it was 11.5 µM (active). In addition, the molecule was classed as inactive in [4] and in assay [6].

For `NC(=O)N(O)[C@@H]1COc2cc(OCc3ccccc3)ccc21`, the outcome (in the assay with PGR (gene 5241); in assay [8]) was inactive.

On to `CC(C)C(=O)Nc1ccc([N+](=O)[O-])c(C(F)(F)F)c1`, for which, in the assay with PGR (gene 5241), the AC50 was 46.1 µM (active). For the same molecule, the result in [9] and in [8] was inactive.
